Here are results for 47 compounds from PubChem BioAssay AID2241 (Broad Institute, 2010).

SMILES strings stand for the structures. The campaign covered roughly 21,000 compounds. About 110 (0.52%) were called active.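 The calls were made as follows: active = most replicate scores above 10, or exactly half above 10 with mean activity above 10; inconclusive = mean activity below 10 while half the replicates exceed 10; inactive = most replicate scores below 10.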 Only a selection was taken, and actives are over-represented in it overall.

This experiment in a line: inducers of caspase activity in MEF A1-2A-BIM cells, primary screen, A1 inhibitor project, cell-based, CaspaseGlo luminescence (AID 2241).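 Also: effector caspase 3 and 7 activity cleaving a DEVD luciferin substrate.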 Particulars: caspase-Glo luminescence, 3 h, active compounds read high, percent of clofoctol signal, DMSO as zero, concentration not given here.
Consider `C=CCn1c(SC)nnc1-c1ccc(OC)c(OC)c1`, for which the caspase activation was 0.905% (inactive).
Then `Cc1nn(C)cc1C(=O)c1ccccc1`, with 0.635% (inactive).
Then `CCN(CCCn1c(=S)[nH]c2cc3c(cc2c1=O)OCO3)c1cccc(C)c1`, with 0.124% (inactive); and `C[C@@H]1CN([C@H](C)CO)C(=O)c2cc(NS(=O)(=O)c3ccc(F)cc3)ccc2O[C@@H]1CN(C)C(=O)Nc1cccc2ccccc12`, with -0.274% (inactive); and `CCCNC(=O)c1ccc2c(c1)N(Cc1ccc(F)cc1)CCS2`, with -0.988% (inactive).
Regarding `C=CCn1c(SCc2nnc(SCC(=O)c3ccc(Cl)cc3)o2)nnc1-c1ccccc1`, the caspase activation is 0.865% (inactive).
Then `Cc1nn(C(C)C(=O)NC2CCCCCC2)c(=O)c2cc3occc3n12` (configuration not stated), with 0.379% (inactive); and `O=C(CC1N=C2c3ccccc3N=C(SCc3ccccc3F)N2C1=O)NC1CCCCC1` (configuration not stated), with -0.498% (inactive).
As for `CC[C@H]1CN2CCc3cc(OC)c(OC)cc3[C@@H]2C[C@@H]1C[C@H]1NCCc2cc(OC)c(OC)cc21`, the caspase activation was 18.2% (active).
For `C=CCn1c2ccccc2c2nnc(SCCCC(=O)c3ccc(F)cc3)nc21`, the caspase activation was -0.988% (inactive).
For `COc1cc2c(cc1OC)C1CN3CCc4cc(OC)c(OC)cc4C3CN1CC2` (configuration not stated), the caspase activation was -0.199% (inactive).
As to `O=C(/C=C/c1ccccc1)NCCCCNCCCNC(=O)/C=C/c1ccccc1`, the caspase activation was -0.0105% (inactive).
`COc1ccc(-c2cc(C(F)(F)F)nc(SCC(=O)N3CCCCCC3)n2)cc1OC`: the caspase activation was -1.22% (inactive).
Turning to `COc1ccc(NC(=O)Nc2ccc3c(c2)C(=O)N([C@@H](C)CO)C[C@H](C)[C@@H](CN(C)C(=O)NC2CCCCC2)O3)cc1`, the caspase activation was -0.437% (inactive).
The figure for `CN1C(=O)C(Cc2ccccc2)(Cc2ccccc2)c2ccccc21` is -0.527% (inactive); for `Cc1ccc(S(=O)(=O)N(CC(=O)Nc2cccnc2)c2cc(C)cc(C)c2)cc1` it is 0.203% (inactive).
In the case of `Cc1ccccc1N(C)S(=O)(=O)c1ccc2[nH]cc(C(=O)NCCC(C)C)c(=O)c2c1`, the caspase activation was 0.114% (inactive).
For the compound `CC(C)[C@H](CO)Nc1nc(Nc2cc(N)cc(Cl)c2)c2ncn(C(C)C)c2n1`, the caspase activation is 13.9% (active).
In the case of `CC(C(=O)NC1CCCC1)n1c2ccccc2c2cnn(C)c(=O)c21` (configuration not stated), the caspase activation was -0.382% (inactive).
Regarding `CC1CCN(C(=O)Cn2cnc3c(cnn3-c3ccccc3)c2=O)CC1`, the caspase activation was -0.191% (inactive).
For `CCC(=O)Nc1ccccc1C(=O)Nc1ccccc1`, the caspase activation is 0.303% (inactive).
Then `COc1ccc(NC(=O)N(C)C[C@H]2Oc3ccc(NS(=O)(=O)c4cccs4)cc3C(=O)N([C@@H](C)CO)C[C@H]2C)cc1`, with 0.747% (inactive).
On to `COc1ccc(CCn2c(C)nc(=O)c(-c3ccccc3)c2C)cc1OC`, for which the caspase activation was 0.553% (inactive).
Then `O=C(CCn1c(=S)[nH]c2cc3c(cc2c1=O)OCO3)NC1CCCC1`, with -1.11% (inactive).
The figure for `Clc1ccc(N2CCCCCCC2)nn1` is 0.981% (inactive).
`COc1ccc(S(=O)(=O)N(C)C[C@H]2Oc3ccc(NC(=O)Nc4c(C)noc4C)cc3C(=O)N([C@H](C)CO)C[C@H]2C)cc1`: the caspase activation is -0.141% (inactive).
In the case of `c1ccc(CSc2ccc(-c3ccncc3)nn2)cc1`, the caspase activation was 0.0365% (inactive).
The figure for `O=C(c1nc2ncccn2n1)N(Cc1ccccc1)Cc1ccccc1` is -0.322% (inactive); for `CN(c1ncnc2c1cnn2-c1ccc(Cl)cc1)C1CCCCC1` it is -2.01% (inactive).
With `Cc1ccc(NC2=CC(=O)NC2)cc1`, the caspase activation is 1.28% (inactive).
Then `CCCOC(=O)c1cc2ccccc2oc1=O`, with -1.82% (inactive); and `COc1ccccc1C(=O)N/C(=C\c1ccccc1)C(=O)N1CCOCC1`, with -0.546% (inactive); and `CC(C)(C)c1ccc(/C=C/C(=O)NC2CCS(=O)(=O)C2)cc1` (configuration not stated), with -0.861% (inactive).
With `N#CCNC(=O)CN1C(=O)c2ccccc2C1=O`, the caspase activation was 0.74% (inactive).
On to `O=S(=O)(NCc1ccc(-c2cccs2)cc1)c1cccs1`, for which the caspase activation was 0.285% (inactive).
On to `O=c1c2ccccc2nc(SCc2cccc(F)c2)n1C1CC1`, for which the caspase activation was -0.676% (inactive).
Regarding `CCN(CC)C(=S)SCc1nc(N)nc(Nc2ccccc2)n1`, the caspase activation is 0.133% (inactive).
Consider `CCC(=O)c1ccc(OC(=O)C2c3ccccc3Oc3ccccc32)cc1`, for which the caspase activation is -0.0959% (inactive).
On to `CCN1C(=O)c2cccc3c(NC(=S)NC(=O)c4ccccc4)ccc1c23`, for which the caspase activation is 11.5% (active).
For the compound `CCOC(=O)c1cc(CC)sc1/N=C/C1C(=O)c2ccccc2C1=O`, the caspase activation was 0.959% (inactive).
Take `CCOc1ccc2c(c1)sc(=NC(=O)c1cc3ccccc3cc1OC)n2C`: the caspase activation was 1.85% (inactive).
With `O=C(CC(=O)c1ccccc1O)c1ccccc1`, the caspase activation is -2.59% (inactive).
In the case of `COC(=O)c1c(C)c(=O)[nH]c2ccccc12`, the caspase activation is 0.776% (inactive).
In the case of `CC1CCC(NC(=O)Cn2ncn3c(cc4sccc43)c2=O)CC1` (configuration not stated), the caspase activation is -0.216% (inactive).
The figure for `OCCN1N=C2c3ccccc3CCC2C1c1ccccc1Cl` (configuration not stated) is 0.231% (inactive); for `CC(=O)Oc1ccc2occ(C(=O)c3cc4ccccc4o3)c2c1` it is -5.48% (inactive); for `COc1ccc(CN(C)C[C@@H]2Oc3ccc(NC(=O)NC(C)C)cc3C(=O)N([C@@H](C)CO)C[C@H]2C)cc1` it is -0.804% (inactive).
